± gives the standard deviation of the averaged measurements. In all, about 1,900 compounds were measured (“CD40L-induced NF-kB luciferase activity, plate-corrected, relative to DMSO (0) and IKK inhibitor VII (-100) controls”: median about 0.032, lowest 2% from about -26 on). Only a selection was taken, and the lowest values are over-represented in it overall.
system: BL2-NFkB-Luc; experiment: CD40L-induced NF-kB luciferase activity, plate-corrected, relative to DMSO (0) and IKK inhibitor VII (-100) controls (% normalized activity); higher = more NF-kB reporter activity (less inhibition); conditions: 9.4 µM; stimulus: tCD40L 64 ng/ml; 4.5 h
Protocol: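 BL2 B cells with a stable NF-kB response-element luciferase reporter (BL2-NFkB-Luc), 384-well. Cells were pre-incubated with compound at 9.4 uM for 1 h at 37 C, then stimulated with 64 ng/ml trimerized CD40L for 4.5 h; luciferase was read with Steady-Glo. Signal was normalised per plate in Genedata (median DMSO neutral control = 0, median IKK inhibitor VII at 50 uM = -100) with Assay Median plate-pattern correction; duplicate plates.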

Row | Structure (SMILES) | CD40L-induced NF-kB luciferase activity
1 | O=C(/C=C/c1ccc(F)cc1)N1CC[C@@]2(O)CCCC[C@H]2C1 | -1.13 ± 0.88
2 | O=C(OCCN1CCOCC1)c1cccs1 | -4.77 ± 5.6
3 | COc1cc(NC(=O)COc2ccccc2)c(OC)cc1NC(C)=O | 2.35 ± 11
4 | CCCCC[C@H](O)/C=C/[C@@H]1[C@@H](C/C=C\CCCC(=O)O)[C@@H](O)C[C@H]1O | -2.36 ± 2.1
5 | COc1cc2c(cc1OC)C1(CCCCC1)CN(C)C2 | -4.22 ± 0.72
6 | COc1ccc2c(CCNC(=O)c3ccc([N+](=O)[O-])cc3)c[nH]c2c1 | -3.48 ± 6.8
7 | OCC1(CCOc2ccccc2)CCN(CCCn2cccn2)CC1 | -3.68 ± 2.7
8 | C[C@]12CCC(=O)C=C1CC[C@@H]1[C@@H]2C(=O)C[C@@]2(C)[C@H]1CC[C@]2(O)C(=O)CO | -6.47 ± 2
9 | c1ccc(Nc2ccccn2)nc1 | 6.17 ± 1.9
10 | Nc1nnc(CSCc2ccc(Cl)cc2Cl)s1 | 11.4 ± 2.5
11 | CC1/C(=C\c2ccc(Cl)cc2)C(=O)C2CC1C2(C)C (stereo not drawn) | 3.76 ± 2.7
12 | CC1(C)O[C@@H]2C[C@H]3[C@@H]4C[C@H](F)C5=CC(=O)C=C[C@]5(C)[C@@]4(F)[C@@H](O)C[C@]3(C)[C@]2(C(=O)CO)O1 | -23.7 ± 1.8
13 | c1ccc2c(c1)CCOC2CNCCCN1CCCCC1 (stereo not drawn) | -0.411 ± 1.1
14 | COc1ccc(O)c(C(=O)/C=C/c2cc3ccccc3o2)c1 | 83.3 ± 3.2
15 | COc1ccc2c(c1)[nH]c1c(=O)n(Cc3ccccn3)cnc12 | -0.0285 ± 6.5
16 | CC(=O)[C@H]1CC[C@H]2[C@@H]3CCC4=CC(=O)CC[C@]4(C)[C@H]3[C@H](O)C[C@]12C | -10.6 ± 14
17 | Cc1ccc2c(c1)C(O)(c1c(C)[nH]c3ccccc13)C(=O)N2 (stereo not drawn) | 3.92 ± 8.9
18 | O=C(NCCc1c[nH]c2ccccc12)OCCSS(=O)(=O)O | 0.55 ± 1.4
19 | O=C(c1cc2cc(Br)ccc2o1)N1CCCC1 | 38.77 ± 0.2
20 | COc1cc2c(cc1OC)C(=S)NC(C)(C)C2 | -9.01 ± 2.9
21 | O=S(=O)(NCCCCCNS(=O)(=O)c1ccccc1)c1ccccc1 | -7.09 ± 9.8
22 | O=c1ccn([C@@H]2O[C@H](CO)[C@@H](O)[C@H]2O)c(=O)[nH]1 | -6.55 ± 1.5
23 | COc1ccc(C2=CC(=O)C=CC2=O)cc1 | -5.93 ± 5.3
24 | CC(C)[C@H]1CN(C)CCN1Cc1cn(C)nc1-c1cccc(Cl)c1 | 2.03 ± 0.42

Row | Structure (SMILES) | CD40L-induced NF-kB luciferase activity
25 | N/C(=N\OC(=O)c1cccc(Br)c1)c1ccncc1 | 2.67 ± 0.79
26 | C=C(C)c1nc2cc(OC)c(OC)cc2c(=O)o1 | -30.6 ± 9.3
27 | COCCn1c(/C=C/c2ccccc2)nc2ccccc21 | 38.4 ± 2.4
28 | CC(=O)OCC(=O)[C@@]12OC(C)(C)O[C@@H]1C[C@H]1[C@@H]3C[C@H](F)C4=CC(=O)C=C[C@]4(C)[C@@]3(F)[C@@H](O)C[C@@]12C | -11.4 ± 5.5
29 | C[C@]12CCC(=O)C=C1CC[C@@H]1[C@@H]2CC[C@@]2(C)[C@H]1CC[C@]2(O)C(=O)CO | -8.87 ± 3.8
30 | CC(=O)OCC(=O)[C@@]1(O)[C@H](C)C[C@H]2[C@@H]3CCC4=CC(=O)C=C[C@]4(C)[C@@]3(F)[C@@H](O)C[C@@]21C | -27.6 ± 1
31 | CC1CCCC(C)N1NC(=O)c1ccc(Cl)c(S(N)(=O)=O)c1 (stereo not drawn) | 4.34 ± 1.3
32 | CC(C)Oc1ccc(C2CC(=O)N(c3ccc(C(=O)O)cc3)C2=O)cc1 (stereo not drawn) | -3.94 ± 6.9
33 | CCOCC(=O)Nc1nc2ccccc2s1 | 50.7 ± 10
34 | O=C(CCCN1C(=O)/C(=C\c2cccc(Br)c2)SC1=S)Nc1cccnc1 | -2.47 ± 4.1
35 | CCCCC[C@H](O)/C=C/[C@@H]1[C@@H](CCCCCCC(=O)O)[C@@H](O)C[C@H]1O | -29.5 ± 5.2
36 | COc1ccc(NC(=O)Nc2ccc(C(C)C)cc2)cc1 | 13.4 ± 0.33
37 | CCCCC(=O)O[C@]1(C(=O)CO)CC[C@H]2[C@@H]3CCC4=CC(=O)CC[C@]4(C)[C@H]3[C@@H](O)C[C@@]21C | -43.1 ± 20
38 | CC(=O)O[C@H]1C(=O)[C@@]2(C)[C@H]([C@H](OC(=O)c3ccccc3)[C@]3(O)C[C@H](OC(=O)[C@H](O)C(NC(=O)c4ccccc4)c4ccccc4)C(C)=C1C3(C)C)[C@]1(OC(C)=O)CO[C@@H]1C[C@@H]2O (stereo partly drawn) | -33.4 ± 1.3
39 | Cc1ccccc1-c1coc2cc(O)ccc2c1=O | 4.65 ± 2.2
40 | C[C@]12CCC(=O)C=C1CC[C@@H]1[C@@H]2[C@@H](O)C[C@@]2(C)[C@H]1CC[C@]2(O)C(=O)CO | -24.3 ± 5.5
41 | COc1ccc(S(N)(=O)=O)cc1C(N)=O | -2.45 ± 4.3
42 | O=C(NN=Cc1ccc([N+](=O)[O-])o1)c1ccc(O)cc1 | -1.71 ± 0.97
43 | O=C1C(O)CC2c3ccccc3CC3(CCCC3)N12 (stereo not drawn) | 2.45 ± 2.2
44 | CC(=O)[C@@]1(O)CC[C@H]2[C@@H]3C[C@H](C)C4=CC(=O)C=C[C@]4(C)[C@@]3(F)[C@@H](O)C[C@@]21C | -27 ± 2.1
45 | C[C@@H]1C[C@H]2[C@@H]3C[C@H](F)C4=CC(=O)C=C[C@]4(C)[C@@]3(F)[C@@H](O)C[C@]2(C)[C@@]1(O)C(=O)CO | -27.2 ± 0.89
46 | O=C(c1ccc(F)cc1)[C@@H]1[C@@H](C(=O)c2ccccc2)[C@@]2(C(=O)Nc3ccccc32)[C@H]2c3ccccc3C=CN12 | 6.58 ± 1.4
47 | O=C(COc1ccc(F)cc1)OCCN1CCOCC1 | 0.903 ± 1.5
48 | Nc1ccn([C@@H]2O[C@H](CO)[C@@H](O)[C@@H]2O)c(=O)n1 | -30.5 ± 2.4

From the supplement of paper PMC3656093
